From PubChem BioAssay AID1779 (Sanford-Burnham Center for Chemical Genomics, 2009)
About 160 (0.055%) of roughly 290,000 compounds were called active. Rule as the data show it: active = inhibition above about 50%; inactive = the rest. The list comes from a sample in which actives are over-represented; it also holds similar structures and randomly drawn compounds.

Target: Tyrosine-protein phosphatase non-receptor type 22 (Homo sapiens) (UniProt Q9Y2R2)
Assay: inhibitors of LYP phosphatase, biochemical, fluorescence intensity, uHTS (AID 1779);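 also: plate controls were vehicle with enzyme for no effect and no enzyme for full effect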
Conditions: recombinant LYP phosphatase, at 11.5 µM, active compounds read high

Tyrosine-protein phosphatase non-receptor type 22 (Homo sapiens), sequence (Q9Y2R2 whole entry, looked up): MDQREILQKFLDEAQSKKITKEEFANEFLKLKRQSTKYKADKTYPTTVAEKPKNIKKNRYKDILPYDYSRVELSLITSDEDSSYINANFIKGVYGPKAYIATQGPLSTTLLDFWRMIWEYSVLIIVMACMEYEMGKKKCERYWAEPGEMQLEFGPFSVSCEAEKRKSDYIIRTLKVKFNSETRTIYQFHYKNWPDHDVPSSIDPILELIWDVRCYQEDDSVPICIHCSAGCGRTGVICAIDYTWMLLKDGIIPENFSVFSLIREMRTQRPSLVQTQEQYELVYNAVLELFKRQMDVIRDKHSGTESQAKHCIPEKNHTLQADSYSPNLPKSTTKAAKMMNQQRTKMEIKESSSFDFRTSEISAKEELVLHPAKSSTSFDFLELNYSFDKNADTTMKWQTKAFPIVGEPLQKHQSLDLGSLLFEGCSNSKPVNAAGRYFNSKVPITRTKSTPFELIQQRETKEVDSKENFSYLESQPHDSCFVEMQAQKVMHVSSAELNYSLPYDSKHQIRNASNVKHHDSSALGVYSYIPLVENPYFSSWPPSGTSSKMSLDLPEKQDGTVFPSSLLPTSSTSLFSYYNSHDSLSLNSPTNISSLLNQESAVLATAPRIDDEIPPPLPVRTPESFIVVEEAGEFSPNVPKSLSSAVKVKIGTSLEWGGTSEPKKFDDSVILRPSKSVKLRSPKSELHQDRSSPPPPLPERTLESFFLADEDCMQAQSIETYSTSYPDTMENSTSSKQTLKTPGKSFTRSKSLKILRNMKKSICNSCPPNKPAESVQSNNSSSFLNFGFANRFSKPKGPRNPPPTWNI

| Compound | inhibition |
| --- | --- |
| Cc1cc2c(N=O)c(NO)ccc2[nH]1 | -4.6% (inactive) |
| COc1cccc2c1NC(C(=O)O)C1CC=CC21 (stereo not drawn) | 1.7% (inactive) |
| COCCNC(=O)C(c1ccco1)N(Cc1ccc(OC)cc1)C(=O)Cn1nnc2ccccc21 (stereo not drawn) | 10.9% (inactive) |
| Cn1nc(-c2ccccn2)nc2c(=O)n(C)c(=O)nc1-2 | 73.5% (active) |
| CCOc1ccc(C(=O)Nc2ccc(Cl)cn2)cc1Cl | 80.4% (active) |
| O=C(NC1CCSc2ccccc21)c1ccc(C(F)(F)F)cc1 (stereo not drawn) | -7.3% (inactive) |
| COc1ccc(N2CCN(C(=O)c3ccc(COc4ccc5c(C)cc(=O)oc5c4)cc3)CC2)cc1 | 2.8% (inactive) |
| O=C(c1cc2cc(Cl)ccc2[nH]1)N1CCN(C(=O)c2ccco2)CC1 | -9.3% (inactive) |
| CCc1nnc(NS(=O)(=O)c2ccc(NC(=O)c3cc4ccccc4oc3=O)cc2)s1 | 1.9% (inactive) |
| O=C(Nc1c(F)cccc1F)c1ccc2c(c1)CCN2S(=O)(=O)c1ccccc1 | -8.4% (inactive) |
| CC(C)Cn1c(-c2ccco2)n[nH]c1=S | -1.3% (inactive) |
| Brc1cccc(C2Nc3cccc4cccc(c34)N2)c1 | -6.2% (inactive) |
| N=c1c(S(=O)(=O)c2ccc(Br)cc2)cc2c(=O)n3ccccc3nc2n1Cc1ccccc1 | -5.4% (inactive) |
| CC(=O)N1CCN(c2ccc(NC(=O)c3ccc(OCc4ccccc4)cc3)cc2)CC1 | -3.8% (inactive) |
| CCOC(=O)CC1(NC(=O)c2cc(COc3cncc(Cl)c3)on2)CCCCC1 | 54.6% (active) |
| C=CCSc1nc2sc(-c3ccccc3)cc2c(=O)n1N | -7.2% (inactive) |
| Cc1cc(C)cc(Cn2ncc(Cl)c(Cl)c2=O)c1 | -5.9% (inactive) |
| CCOC(=O)CC1(NC(=O)c2cc(COc3ccc(F)c(F)c3)on2)CCCCC1 | -5.7% (inactive) |
| COc1ccc(CNC(=O)c2cc(-c3ccccc3O)n[nH]2)cc1 | 53.5% (active) |
| Cn1c(SCC(=O)N2CCN(c3ccccc3)CC2)nnc1-c1ccco1 | -8.2% (inactive) |
| CC(=O)NCCNC(=O)CNC(=O)c1ccc(Cl)cc1 | -1.1% (inactive) |
| Cc1ccc(OCc2cc(C(=O)NC3CCOC3)no2)cc1C (stereo not drawn) | -2.1% (inactive) |
| O=C(OC1CCOC1=O)c1cccc(S(=O)(=O)N2CCc3ccccc3C2)c1 (stereo not drawn) | -8.2% (inactive) |
| COc1ccc(NC(=O)CN2C(=O)/C(=C3\SC(=S)N(CCC(=O)O)C3=O)c3ccccc32)cc1 | 69.2% (active) |
| CC(=O)c1cccc(NC(=O)c2ccc(OC3CSC3)cc2)c1 | -7% (inactive) |

| Compound | inhibition |
| --- | --- |
| Cc1ccc(OCC(=O)N/N=C/c2ccco2)cc1 | -5.1% (inactive) |
| COc1ccc(C(C#N)(CCC#N)CCC#N)cc1OC | 56.1% (active) |
| O=C(NCc1ccccc1)c1ccc2ccccc2n1 | -6.3% (inactive) |
| Cc1ccc(NC(=O)COC(=O)c2cc(-c3cccs3)nn2-c2ccccc2)cc1[N+](=O)[O-] | 74.9% (active) |
| O=C(O)CCC(=O)Nc1ccccc1C(=O)NCCc1ccccc1 | 2.9% (inactive) |
| COCCN(C(=O)COC(=O)c1cccc2ccccc12)c1c(N)n(Cc2ccccc2)c(=O)[nH]c1=O | -10.3% (inactive) |
| CC(=O)c1sc(NC(=O)C(C)Oc2ccc3c(C)cc(=O)oc3c2)nc1C (stereo not drawn) | -5.1% (inactive) |
| CC1CCCCN1Cc1ccc(-c2nnn(CC(=O)NC3CCCCC3)n2)cc1 (stereo not drawn) | -2.1% (inactive) |
| CCCCN(C)CCC(=O)Nc1ccc2c(c1)CCC2 | -2.9% (inactive) |
| O=C1NC(c2ccc(Br)cc2)=N/C1=C/c1ccco1 | 9.9% (inactive) |
| COC(=O)C1CCN(Cc2ccc(OCCCN3CCN(c4ccc([N+](=O)[O-])cc4)CC3)cc2)CC1 | 78.6% (active) |
| N#C/C(=C\c1ccc(OCc2ccc(Br)cc2)cc1)C(=O)Nc1cccc(C(=O)O)c1 | 93.4% (active) |
| Cc1ccc(C(=O)N2CCN(S(=O)(=O)N3CCCCC3)CC2)cc1 | -11.4% (inactive) |
| COc1ccc2[nH]c(C)c(CCNC(=S)Nc3cc(C)cc(C)c3)c2c1 | 2.4% (inactive) |
| CCC(C)(C(=O)NC1CCCC1)N(C(=O)c1cnccn1)c1c(C)n(C)n(-c2ccccc2)c1=O (stereo not drawn) | 1.7% (inactive) |
| Cc1ccc(-n2ccc(=O)c(C(=O)Nc3ccc(S(=O)(=O)Nc4onc(C)c4C)cc3)n2)cc1 | 2.8% (inactive) |
| CCCCCOc1ccc(CN2CCOCC2)cc1Cl | 50.2% (active) |
| N#C/C(=C/c1ccccc1OCc1ccc(F)cc1)c1ccc(C(=O)O)cc1 | -6.7% (inactive) |
| O=C(c1cc2cc(F)ccc2[nH]1)N1CCN(C(=O)c2ccco2)CC1 | 95.1% (active) |
| COc1ccc(CCNC(=O)CCC(=O)N2CCN(S(=O)(=O)c3ccccc3)CC2)cc1OC | -4.5% (inactive) |
| O=C(O)c1ccccc1NC(=O)c1cc(-c2ccccc2)nc2ccccc12 | -12.6% (inactive) |
| Nc1nc(NCCN2CCOCC2)nc(NCc2ccccc2)c1[N+](=O)[O-] | -6% (inactive) |
| COc1ccc(C(=O)Nc2nc(N3C(=O)c4ccccc4C3=O)n(-c3ccccc3)n2)cc1 | -1.2% (inactive) |
| CC(=O)NS(=O)(=O)c1ccc(NC(=O)C2C3C=CC(C3)C2C(=O)O)cc1 (stereo not drawn) | 59.6% (active) |
| CCOC(=O)C(C(C)C)C(N)Cc1ccc(F)cc1 (stereo not drawn) | -7.7% (inactive) |

| Compound | inhibition |
| --- | --- |
| O=C(O)CCN1C(=O)/C(=C/c2ccc(-c3nc4ccccc4s3)o2)SC1=S | 14.6% (inactive) |
| Cc1ccc(OCC(O)CNS(=O)(=O)c2ccccc2C(=O)O)cc1 (stereo not drawn) | -4.9% (inactive) |
| CSCC[C@H](NC(=O)Nc1cccc(Br)c1)C(=O)O | -3.3% (inactive) |
| CCc1nc2cc(Cl)c(Cl)cc2[nH]1 | -3% (inactive) |
| COC(=O)C1=NN(C(=O)c2cccc(Cl)c2)C(O)(C(C)(C)C)C1 (stereo not drawn) | 65.7% (active) |
| CSC1=NCCN1CCOc1ccccc1 | -8.5% (inactive) |
| CC1CCCC(NC(=O)COC(=O)CCc2ccccc2)C1C (stereo not drawn) | -5.4% (inactive) |
| Cc1ccccc1OCC(=O)N/N=C/c1ccco1 | -3.4% (inactive) |
| c1cc(-n2nnc3cnccc32)ccn1 | -4.3% (inactive) |
| COc1cc2c(cc1OC)-c1nnc(-c3ccco3)n1C1(CCCC1)C2 | -4.3% (inactive) |
| Cc1ccc(/C(O)=C2/C(=O)C(=O)N(CCN3CCOCC3)C2c2cccnc2)cc1 (stereo not drawn) | -3.8% (inactive) |
| COC(=O)C1=NN(C(=O)c2ccc(Br)cc2)C(O)(C(C)(C)C)C1 (stereo not drawn) | -3.5% (inactive) |
| CS(=O)(=O)N(CC(=O)N1CCN(c2cccc(Cl)c2)CC1)c1cccc(F)c1 | 4.5% (inactive) |
| COc1ccc(NS(=O)(=O)c2ccc3c(c2)[C@H]2C=CC[C@H]2[C@@H](c2ccc(C(=O)O)cc2)N3)cc1 | 4.5% (inactive) |
| O=C(CN1C(=O)NC2(CCc3ccccc3C2)C1=O)Nc1ccc(F)cc1 (stereo not drawn) | 2% (inactive) |
| O=C(Cn1c(=O)n(-c2cccc(C(F)(F)F)c2)c(=O)c2sccc21)NCC1CCCO1 (stereo not drawn) | -9.3% (inactive) |
| O=C(N/N=C/c1ccccn1)c1ccc(Cl)cc1 | -5.3% (inactive) |
| CCCS(=O)(=O)N1CCc2ccc(NC(=O)C3CCCO3)cc2C1 (stereo not drawn) | -11.2% (inactive) |
| CCCCC(CC)C(=O)NCc1ccc(F)cc1 (stereo not drawn) | -9.2% (inactive) |
| COc1cc2c(cc1OC)C(C(=O)N1CCCC1)C(c1ccccc1F)N(C)C2=O (stereo not drawn) | -2.7% (inactive) |
| COc1ccc(Cn2c3nc4ccccc4nc3c3c(=O)n(Cc4ccco4)cnc32)cc1 | 24.1% (inactive) |
| O=C(COC(=O)c1cc(-c2cccs2)nn1-c1ccccc1)Nc1ccc(Cl)c([N+](=O)[O-])c1 | 2% (inactive) |
| CCC1CCCCN1CCCNC(=O)c1ccc(CS(=O)(=O)Cc2ccccc2F)o1 (stereo not drawn) | 56.2% (active) |
| COC(=O)CCCC1=CC2=C(c3ccccc3)C(=O)C(C)(OC(=O)C3CCCC3)C(=O)C2=CN1CCN1CCOCC1 (stereo not drawn) | -3.1% (inactive) |
| CCOC(=O)C1CCN(S(=O)(=O)c2cc(Cl)c(C)cc2OC)CC1 | 0% (inactive) |

| Compound | inhibition |
| --- | --- |
| COc1cccc(/C=N/NC(=O)c2ccc([N+](=O)[O-])cc2Cl)c1O | 9% (inactive) |
| COc1cc(/C=C/C(=O)OCC(=O)c2c(N)n(C)c(=O)n(C)c2=O)ccc1O | 2.2% (inactive) |
| CCOC(=O)NC(=O)C(=CNc1cccc(C)c1)C(=O)NC(=O)OCC | -4.7% (inactive) |
| N#CC(C(=O)NC1CCCCC1)=C1CCCCCC1 | 2.1% (inactive) |
| Cc1cccc(NC(=S)N=Nc2c(O)n(CN3CCOCC3)c3ccccc23)c1C | -4.1% (inactive) |
| CC(C)n1c(C(=O)OCC(=O)NCc2ccc3c(c2)OCO3)cc2sccc21 | -13% (inactive) |
| CCOC(=O)CC1(NC(=O)c2cc(COc3cccc(OC)c3)on2)CCCCC1 | 4.4% (inactive) |
| C=CCC(C(=O)OC)(C(=O)OC)c1ccccc1[N+](=O)[O-] | -9.5% (inactive) |
| COc1ccccc1OCC(=O)N(Cc1nc(-c2ccccc2)no1)C(C)C | -3.5% (inactive) |
| COc1c(C)cc(C(=O)C2CCCN(C(=O)c3csc(C)n3)C2)cc1C (stereo not drawn) | -11.3% (inactive) |
| CCOC(=O)c1c(NC(=O)COc2ncnc3ccccc23)sc(C)c1C | 3.4% (inactive) |
| Cn1cc(Cl)c(C(=O)Nc2cnn(Cc3ccc(F)cc3)c2)n1 | -1.2% (inactive) |
| COc1ccc(C2CC(=O)OC3=C2C(=O)CC(C)(C)C3)c(OC)c1 (stereo not drawn) | -2.3% (inactive) |
| COc1ccc2c(OC)cc(=O)n(C)c2c1 | 59.6% (active) |
| CCOC(=O)C1CCN(C(=O)Nc2ccc3nc(-c4ccco4)c(-c4ccco4)nc3c2)CC1 | 53.4% (active) |
| COCCN(C(=O)c1csnn1)C(C(=O)NC1CCCCC1)c1ccc(C)cc1 (stereo not drawn) | -9.2% (inactive) |
| S=C(NCc1ccc(Cl)cc1Cl)NC1CCCCC1 | 68.1% (active) |
| COc1cc(/C=C2\SC(=O)N(CC(=O)Nc3cccc(C)c3)C2=O)cc([N+](=O)[O-])c1O | 4.5% (inactive) |
| COc1cc2c(cc1OC)C(C(=O)N1CCCCC1)C(c1ccccc1F)N(C)C2=O (stereo not drawn) | 64.6% (active) |
| CCc1ccc(OCc2nnc(SCC(=O)NC3CCCCC3)o2)cc1 | -6.8% (inactive) |
| Nc1nonc1-n1nnc(C(=O)N/N=C/c2ccoc2)c1CSc1ccc(Cl)cc1 | -6.9% (inactive) |
| COc1ccc(Cl)cc1-c1nc(N)nc(NC2CCCCC2)n1 | 58.1% (active) |
| O=C1OC(c2ccc(Br)cc2)=N/C1=C\c1ccco1 | 63.7% (active) |
